The ΔTm is the shift of the melting midpoint relative to a reference.

This passage reports ΔTm results from ChEMBL document CHEMBL5724796, “Tm Shift (DSF) assay results for EUbOPEN Chemogenomics Library” (2024).

What all share (conditions): Compound concentration 20.0 uM
The target in assay [1] is Tyrosine-protein kinase ABL1 (Homo sapiens) (UniProt P00519).
The target in assay [2] is Bromodomain-containing protein 4 (Homo sapiens) (UniProt O60885).
In assay [3] the target is Cyclin-dependent kinase 2 (Homo sapiens) (UniProt P24941).
For assay [4], the target named is Casein kinase I isoform delta (Homo sapiens) (UniProt P48730).
Casein kinase I isoform delta (Homo sapiens), sequence (P48730 whole entry, looked up, canonical isoform): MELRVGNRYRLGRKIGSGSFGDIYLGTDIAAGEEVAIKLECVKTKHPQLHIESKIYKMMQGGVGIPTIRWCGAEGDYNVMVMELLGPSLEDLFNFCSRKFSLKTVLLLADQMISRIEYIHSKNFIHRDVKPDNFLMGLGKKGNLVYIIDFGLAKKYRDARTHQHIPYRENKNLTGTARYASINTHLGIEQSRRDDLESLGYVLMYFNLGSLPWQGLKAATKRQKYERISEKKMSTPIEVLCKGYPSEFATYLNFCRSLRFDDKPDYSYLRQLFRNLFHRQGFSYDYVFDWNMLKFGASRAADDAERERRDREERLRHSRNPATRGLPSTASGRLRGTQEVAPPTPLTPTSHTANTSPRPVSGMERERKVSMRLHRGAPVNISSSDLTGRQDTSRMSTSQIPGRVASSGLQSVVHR
For assay [5], the target named is Glycogen synthase kinase-3 beta (Homo sapiens) (UniProt P49841).
Glycogen synthase kinase-3 beta (Homo sapiens), sequence (P49841 whole entry, looked up): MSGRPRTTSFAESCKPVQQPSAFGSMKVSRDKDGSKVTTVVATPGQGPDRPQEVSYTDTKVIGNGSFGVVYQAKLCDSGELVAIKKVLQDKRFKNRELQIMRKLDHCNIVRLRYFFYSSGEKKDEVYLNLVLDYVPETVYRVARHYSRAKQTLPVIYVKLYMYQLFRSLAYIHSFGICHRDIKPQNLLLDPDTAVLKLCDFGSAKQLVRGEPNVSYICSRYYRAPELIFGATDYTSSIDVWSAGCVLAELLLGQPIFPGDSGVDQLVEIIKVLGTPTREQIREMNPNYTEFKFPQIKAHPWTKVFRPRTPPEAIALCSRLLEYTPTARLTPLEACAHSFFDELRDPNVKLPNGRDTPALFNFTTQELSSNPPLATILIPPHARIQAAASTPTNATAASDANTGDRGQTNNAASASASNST
Assay [6] concerns the target Mitogen-activated protein kinase 1 (Homo sapiens) (UniProt P28482).
The target in assay [7] is T1, Aurora kinase A (Homo sapiens) (UniProt O14965).
T1 sequence (whole entry): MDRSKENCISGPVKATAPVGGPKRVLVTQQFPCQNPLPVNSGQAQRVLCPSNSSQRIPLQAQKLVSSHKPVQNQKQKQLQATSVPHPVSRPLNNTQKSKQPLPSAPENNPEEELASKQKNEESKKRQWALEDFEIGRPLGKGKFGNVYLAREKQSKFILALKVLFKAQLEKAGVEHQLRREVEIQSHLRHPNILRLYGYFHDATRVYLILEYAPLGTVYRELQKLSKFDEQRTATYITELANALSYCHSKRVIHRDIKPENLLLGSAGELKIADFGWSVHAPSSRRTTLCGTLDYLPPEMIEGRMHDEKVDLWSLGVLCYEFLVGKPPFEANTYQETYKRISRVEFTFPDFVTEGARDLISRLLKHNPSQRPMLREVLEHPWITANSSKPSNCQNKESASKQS

The target of assay [8] is T2, Transcription intermediary factor 1-alpha (Homo sapiens) (UniProt O15164).
T2 sequence (whole entry): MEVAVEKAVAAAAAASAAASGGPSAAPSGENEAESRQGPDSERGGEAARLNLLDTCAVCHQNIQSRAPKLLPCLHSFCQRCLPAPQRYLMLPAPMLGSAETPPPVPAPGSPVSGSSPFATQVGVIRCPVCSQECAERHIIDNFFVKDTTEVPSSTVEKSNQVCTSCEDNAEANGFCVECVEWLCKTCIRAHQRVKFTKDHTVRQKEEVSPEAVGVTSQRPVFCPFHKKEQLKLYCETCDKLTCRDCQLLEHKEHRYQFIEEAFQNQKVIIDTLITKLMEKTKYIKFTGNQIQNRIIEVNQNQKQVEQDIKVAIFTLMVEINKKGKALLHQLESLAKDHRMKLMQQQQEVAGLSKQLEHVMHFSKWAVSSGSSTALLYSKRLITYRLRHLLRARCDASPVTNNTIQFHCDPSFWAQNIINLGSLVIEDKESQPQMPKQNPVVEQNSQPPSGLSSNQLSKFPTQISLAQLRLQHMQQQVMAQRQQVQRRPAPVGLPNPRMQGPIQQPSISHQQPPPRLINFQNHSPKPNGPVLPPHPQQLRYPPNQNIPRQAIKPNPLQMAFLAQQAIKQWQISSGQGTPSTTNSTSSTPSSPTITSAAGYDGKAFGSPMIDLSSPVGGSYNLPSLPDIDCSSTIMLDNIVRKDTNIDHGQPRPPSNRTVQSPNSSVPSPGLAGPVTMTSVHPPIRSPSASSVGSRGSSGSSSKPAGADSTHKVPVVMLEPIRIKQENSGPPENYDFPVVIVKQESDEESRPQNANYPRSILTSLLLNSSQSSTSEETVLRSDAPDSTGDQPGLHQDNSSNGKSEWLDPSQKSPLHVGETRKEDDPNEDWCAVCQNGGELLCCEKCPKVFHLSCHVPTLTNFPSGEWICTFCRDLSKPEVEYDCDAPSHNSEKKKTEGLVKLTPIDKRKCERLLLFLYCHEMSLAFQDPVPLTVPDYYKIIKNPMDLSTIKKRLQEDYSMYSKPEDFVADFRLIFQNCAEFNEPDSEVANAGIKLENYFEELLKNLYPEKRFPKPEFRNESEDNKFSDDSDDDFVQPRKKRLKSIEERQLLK

“And” between values parts separate entries of the source, which are not always exact repeats. Equal values may be shown once. Residues, ends and D or L forms follow the SMILES beside them.

Mitogen-activated protein kinase 1 (Homo sapiens), sequence (P28482 whole entry): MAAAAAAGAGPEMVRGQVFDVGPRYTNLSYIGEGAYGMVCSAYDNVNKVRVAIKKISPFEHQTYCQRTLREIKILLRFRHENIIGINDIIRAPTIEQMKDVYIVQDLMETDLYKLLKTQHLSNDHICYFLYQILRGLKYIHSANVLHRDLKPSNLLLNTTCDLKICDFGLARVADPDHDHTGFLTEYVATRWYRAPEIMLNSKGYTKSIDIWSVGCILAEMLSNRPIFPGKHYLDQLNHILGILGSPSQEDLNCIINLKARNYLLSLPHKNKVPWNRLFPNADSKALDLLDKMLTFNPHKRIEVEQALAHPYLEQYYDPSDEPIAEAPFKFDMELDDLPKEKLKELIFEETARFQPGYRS
Tyrosine-protein kinase ABL1 (Homo sapiens), sequence (P00519 whole entry): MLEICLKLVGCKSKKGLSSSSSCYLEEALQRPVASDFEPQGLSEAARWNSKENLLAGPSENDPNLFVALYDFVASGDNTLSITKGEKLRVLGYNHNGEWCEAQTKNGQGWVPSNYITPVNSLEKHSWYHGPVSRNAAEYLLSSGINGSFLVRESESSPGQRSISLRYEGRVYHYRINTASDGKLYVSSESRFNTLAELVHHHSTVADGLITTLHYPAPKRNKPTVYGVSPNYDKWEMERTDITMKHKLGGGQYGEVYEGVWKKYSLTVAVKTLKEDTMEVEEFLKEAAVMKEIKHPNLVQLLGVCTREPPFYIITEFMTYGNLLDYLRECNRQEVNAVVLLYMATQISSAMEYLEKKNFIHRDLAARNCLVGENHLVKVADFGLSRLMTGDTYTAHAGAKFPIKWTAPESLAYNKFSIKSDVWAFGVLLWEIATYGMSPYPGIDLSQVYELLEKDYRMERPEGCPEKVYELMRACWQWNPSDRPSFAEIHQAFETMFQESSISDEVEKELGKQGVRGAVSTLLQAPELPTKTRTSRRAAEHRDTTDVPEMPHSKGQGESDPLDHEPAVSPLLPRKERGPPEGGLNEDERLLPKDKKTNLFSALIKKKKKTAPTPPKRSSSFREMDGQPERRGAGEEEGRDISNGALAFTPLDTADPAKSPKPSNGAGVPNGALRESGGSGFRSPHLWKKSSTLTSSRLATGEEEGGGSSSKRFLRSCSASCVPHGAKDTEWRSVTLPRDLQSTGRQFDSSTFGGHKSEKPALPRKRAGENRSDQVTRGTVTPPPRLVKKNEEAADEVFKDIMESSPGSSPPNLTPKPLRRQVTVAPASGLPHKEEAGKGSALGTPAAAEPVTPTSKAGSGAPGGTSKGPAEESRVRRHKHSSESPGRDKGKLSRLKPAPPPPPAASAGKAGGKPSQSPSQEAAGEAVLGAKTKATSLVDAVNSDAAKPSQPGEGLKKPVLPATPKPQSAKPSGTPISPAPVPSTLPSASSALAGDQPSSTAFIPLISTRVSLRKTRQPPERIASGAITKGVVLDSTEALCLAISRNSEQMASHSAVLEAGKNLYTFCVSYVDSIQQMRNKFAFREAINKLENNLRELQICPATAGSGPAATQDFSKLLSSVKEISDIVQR

As for `N[C@@H](CCNCc1ccc(Cl)cc1)C(=O)N1CCCCC1`, the shift in melting temperature (ΔTm) in assay [1] was 0.49 °C; in assay [2], -3.21 °C; in assay [3], 0 °C; in assay [4] it was -0.34 °C; in assay [5] it was -0.21 °C; in assay [6], 0.19 °C. The shift in melting temperature (ΔTm) in assay [7] was -2.45 °C; in assay [8], 0.39 °C.

For the molecule `C[C@]1(c2nc3c(C(N)=O)cccc3[nH]2)CCCN1`, the ΔTm in assay [1] is 0.02 °C; in assay [2], -2.57 °C; in assay [3], -0.1 °C; in assay [4], 0.16 °C; in assay [5], -0.63 °C; in assay [6], -0.01 °C. Also, the results for the thermal shift (ΔTm) in assay [7] and in assay [8] were -1.66 °C and 1.28 °C, respectively.

As for `CC(C)NC(=O)c1ccc(OC(F)F)c(OCC2CC2)c1`, the ΔTm is 0.64 °C in assay [1]; -3.14 °C in assay [2]; 0.29 °C in assay [3]; -0.07 °C in assay [4]; -0.46 °C in assay [5]; 0.24 °C in assay [6]. The ΔTm in assay [7] was -2.33 °C; in assay [8] it was 1.71 °C.

In the case of `CCn1nc(C2CC2)cc1Nc1nc(C(=O)NC)nc2[nH]c3cc(-c4c(C)noc4C)c(OC)cc3c12`, the ΔTm in assay [1] is 0.56 °C; in assay [2], 8.71 °C; in assay [3] it was -0.11 °C; in assay [4], -0.18 °C; in assay [5], -1.43 °C; in assay [6], 0.23 °C. In addition, the thermal shift (ΔTm) is -2.42 °C in assay [7] and 0 °C in assay [8].

Take `O=c1[nH]c(Oc2cnn(Cc3ccccc3)c2)nc2cnccc12`: the ΔTm in assay [1] was 0.64 °C; in assay [2] it was -2.42 °C; in assay [3], 0.14 °C; in assay [4], -0.09 °C; in assay [5] it was 0.35 °C; in assay [6], 0.33 °C. Also, the values for the shift in melting temperature (ΔTm) in assay [7] and in assay [8] were -1.07 °C and 0.34 °C, respectively.

On to `COc1ccc(CC[C@H]2CCC[C@@H](CCc3ccc(OC)cc3)N2C[C@@H](O)CO)cc1`, for which the ΔTm is 0.7 °C in assay [1]; -3.11 °C in assay [2]; 0.11 °C in assay [3]; -0.1 °C in assay [4]; -0.21 °C in assay [5]; 0.31 °C in assay [6]. For the same molecule, the figures for the thermal shift (ΔTm) in assay [7] and in assay [8] were -2.3 °C and -0.71 °C, respectively.

Turning to `CNC[C@@H](O)COc1ccc(Cl)c(-c2nc(-c3c(C)noc3C)c(C)c(N3CC4(CCN(C(=O)OC)CC4)C3)n2)c1`, the ΔTm in assay [1] is 0.37 °C; in assay [2], -2.53 °C; in assay [3] it was 0.32 °C; in assay [4] it was 0.05 °C; in assay [5] it was -0.26 °C; in assay [6] it was -2.08 °C. For the same molecule, the shift in melting temperature (ΔTm) in assay [7] was found to be 0.12 °C; in assay [8] it was 0.65 °C.

As for `O=C(C1CC1)N1CC[C@@H](Cc2n[nH]c(=O)n2-c2ccc(-c3ccc4occc4c3)cc2)C1`, the shift in melting temperature (ΔTm) is 0.72 °C and 0.71 °C in assay [1]; -1.91 °C and -3.51 °C in assay [2]; -0.31 °C and -0.16 °C in assay [3]; 0.35 °C and -0.18 °C in assay [4]; -0.54 °C and 0.29 °C in assay [5]; 0.34 °C and 0.05 °C in assay [6]. For the same molecule, the shift in melting temperature (ΔTm) in assay [7] was -4.5 °C and -1.89 °C; in assay [8], -1.14 °C and -0.89 °C.

Take `Cc1cc(C)nc(SCC(=O)Nc2ncc(Cc3cccc(OCc4cn(Cc5ccccc5)nn4)c3)s2)n1`: the ΔTm was -4.58 °C in assay [1]; -6.78 °C in assay [2]; -3.98 °C in assay [3]; -2.38 °C in assay [4]; -0.77 °C in assay [5]; 0.65 °C in assay [6]. Besides, the ΔTm in assay [7] was -2.36 °C; in assay [8], 3.08 °C.

For the molecule `COc1cc(Oc2ccnc3cc(OC)c(OC)cc23)ccc1NC(=O)NC(C)c1nccs1` (stereo not drawn), the thermal shift (ΔTm) in assay [1] is 9.54 °C; in assay [2], -3.36 °C; in assay [4], 0.28 °C; in assay [5], -1.46 °C; in assay [6], -9.78 °C; in assay [7], -0.11 °C. In addition, the ΔTm in assay [8] is -0.38 °C.

Take `COCc1nc2cnc3cc(-c4c(C)noc4C)c(OC[C@H]4CCNC4)cc3c2n1[C@H](C)c1ccccc1`: the ΔTm in assay [1] was 0.66 °C; in assay [3], 0.15 °C; in assay [4] it was 0.02 °C; in assay [5], -0.25 °C; in assay [6] it was 0.32 °C; in assay [7], -1.27 °C. Further, the thermal shift (ΔTm) in assay [8] amounted to 1.49 °C.

Take `Cc1nc(Nc2ncc(C(=O)Nc3c(C)cccc3Cl)s2)cc(N2CCN(CCO)CC2)n1`: the ΔTm in assay [2] was -1.33 °C; in assay [3], 0.19 °C; in assay [4], 1.36 °C; in assay [5] it was -0.52 °C; in assay [6] it was -0.01 °C; in assay [7] it was 4.44 °C. For the same molecule, the ΔTm in assay [8] was -0.67 °C.

As for `CNc1ncc2cc(-c3cc(NC(=O)NCCC(C)(C)C)c(F)cc3C)c(C)nc2n1`, the ΔTm is -2.79 °C in assay [2]; 0.45 °C in assay [3]; 0.25 °C in assay [4]; 1.15 °C in assay [5]; -2.34 °C in assay [6]; -0.92 °C in assay [7]. In assay [8], the thermal shift (ΔTm) was -0.11 °C.

As to `COc1cc(Nc2ncc(F)c(Nc3ccc4c(n3)NC(=O)C(C)(C)O4)n2)cc(OC)c1OC`, the ΔTm in assay [1] is 4.14 °C; in assay [2], -1.7 °C; in assay [3] it was 0.13 °C; in assay [4], -0.37 °C; in assay [5] it was 2.52 °C; in assay [6], -3.17 °C. Also, the ΔTm in assay [8] is -0.42 °C.

Consider `FC(F)(F)Cn1cc(-c2ccncc2)c(-c2ccc(OCc3ccc4ccccc4n3)cc2)n1`, for which the shift in melting temperature (ΔTm) in assay [1] is 1.54 °C; in assay [2], -3.29 °C; in assay [3] it was 0.14 °C; in assay [4], 1.23 °C; in assay [5], -1.19 °C; in assay [6], 0.65 °C. Moreover, the ΔTm in assay [7] was 0.56 °C; in assay [8] it was -0.98 °C.

With `CC(=O)N[C@@H](CC(C)C)C(=O)N[C@@H](CCC(=O)O)C(=O)N[C@@H](Cc1cnc[nH]1)C(=O)N[C@H](C=O)CC(=O)O` (Ac-LEHD-aldehyde), the ΔTm in assay [1] was 0.07 °C; in assay [2], -2.66 °C; in assay [3] it was 0.05 °C; in assay [4], 0.09 °C; in assay [5] it was -0.79 °C; in assay [6], -0.4 °C. For the same molecule, the values for the ΔTm in assay [7] and in assay [8] were -1.34 °C and -0.81 °C, respectively.
